Reference: PubChem BioAssay (EPA / NIEHS)
Results filed as inconclusive are left out. Calls of active or inactive are those of the source. Rule for the calls, unless noted: active = hit-call score of the fitted dose curve at least 0.9, where 1 is the maximum; inconclusive = response in the unintended direction; inactive = score below 0.9. Where a SMILES comes first, the peptide text is derived from it. [ ]: non-standard residue; d: D form. The star is where a group is joined. Sta = CC(C)C[C@H](N)[C@@H](O)CC(=O)O; Isovaleryl = CC(C)CC(=O)*

Experiments:
[1] = TOX21_p53_BLA_p3_viability: Viability Assessment in the Tox21 HCT-116 p53 Agonism Beta-lactamase Assay, Phase 3 (AID 2283593);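 note: cells exposed to compound for 16 h before reading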
Procedure, shortened: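 HCT116 cells, 4000/well, dosed 5 h after plating by pin transfer (217-fold dilution from DMSO stock) and incubated 16 h at 37C, 5% CO2. Viability read as ATP luminescence with CellTiter-Glo after 30 min at room temperature.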

[2] = biological target: Cellular tumor antigen p53 (Homo sapiens) (UniProt P04637); assay: TOX21_p53_BLA_p3_ratio: Tox21 HCT-116 p53 Agonism Beta-lactamase Assay, Ratio, Phase 3 (AID 2283596)
Chain of Cellular tumor antigen p53 (Homo sapiens) (P04637 whole entry, looked up): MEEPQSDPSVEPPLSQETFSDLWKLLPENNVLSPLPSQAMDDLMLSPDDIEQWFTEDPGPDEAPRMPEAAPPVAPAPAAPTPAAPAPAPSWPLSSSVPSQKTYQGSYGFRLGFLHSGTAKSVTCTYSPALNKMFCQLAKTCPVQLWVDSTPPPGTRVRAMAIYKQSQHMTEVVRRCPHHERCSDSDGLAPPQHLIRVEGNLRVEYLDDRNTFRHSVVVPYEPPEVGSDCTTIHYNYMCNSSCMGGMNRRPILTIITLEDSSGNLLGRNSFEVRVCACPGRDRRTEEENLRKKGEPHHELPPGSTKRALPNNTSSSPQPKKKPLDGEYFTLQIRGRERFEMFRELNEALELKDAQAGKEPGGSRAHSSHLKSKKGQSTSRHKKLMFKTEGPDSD
Procedure, shortened: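 Cells were seeded at 4000/well, rested 5 h at 37C, then dosed with DMSO compound solutions (217-fold dilution) for 16 h. CCF4-AM substrate was loaded for 2 h at room temperature, and the 460/530 nm emission ratio was fitted for gain of signal versus DMSO.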

[3] = TOX21_p53_BLA_p4_viability: Viability Assessment in the Tox21 HCT-116 p53 Agonism Beta-lactamase Assay, Phase 4 (AID 2283597);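 note: hits lower the luminescence signal meaning cytotoxicity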
Procedure, shortened: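 Cytotoxicity was inferred from loss of CellTiter-Glo luminescence. HCT116 cells had been dosed with compounds after 5 h plating, incubated 16 h at 37C and 5% CO2, and exposed to the CCF4-AM substrate for 2 h.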

[4] = biological target: Cellular tumor antigen p53 (Homo sapiens) (UniProt P04637); assay: TOX21_p53_BLA_p5_ratio: Tox21 HCT-116 p53 Agonism Beta-lactamase Assay, Ratio, Phase 5 (AID 2283599)
Procedure, shortened: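 HCT-116 p53-bla cells (4000/well) plated 5 h, dosed with compound (217-fold DMSO dilution) for 16 h at 37 C; CCF4-AM substrate 2 h at room temperature. Activity is the 460/530 nm emission ratio (405 nm excitation), fitted in gain-of-signal direction versus DMSO.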

[5] = TOX21_p53_BLA_p5_viability: Viability Assessment in the Tox21 HCT-116 p53 Agonism Beta-lactamase Assay, Phase 5 (AID 2283600)
Procedure, shortened: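 Luciferase-coupled ATP quantitation of cells treated for 16 h (37C, 5% CO2) with test chemicals delivered in DMSO via a 217-fold dilution; 4000 cells/well; reagent incubated 30 min at room temperature before luminescence reading.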

[6] = biological target: Cellular tumor antigen p53 (Homo sapiens) (UniProt P04637); assay: TOX21_p53_BLA_p2_ratio: Tox21 HCT-116 p53 Agonism Beta-lactamase Assay, Ratio, Phase 2 (AID 2283592)
Procedure, shortened: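 Ratio endpoint: beta-lactamase cleavage of CCF4-AM, blue (460 nm) over green (530 nm). HCT116 reporter line; 16 h treatment, 37C; substrate 2 h RT.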

[7] = biological target: Cellular tumor antigen p53 (Homo sapiens) (UniProt P04637); assay: TOX21_p53_BLA_p4_ratio: Tox21 HCT-116 p53 Agonism Beta-lactamase Assay, Ratio, Phase 4 (AID 2283601)
Procedure, shortened: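 HCT-116 p53 beta-lactamase reporter cells (4000/well) preincubated 5 h, then compound (217-fold dilution of DMSO stock) for 16 h at 37C. CCF4-AM substrate added 2 h at room temperature; 460/530 nm emission ratio fitted upward versus DMSO.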

[8] = CCTE_Deisenroth_AIME_96WELL_CTox_Active: Cytotoxicity Assessment (CTOX) in CCTE's 96-well Estrogen Receptor Transactivation Assay with AIME metabolic competence (metabolism positive), Deisenroth Lab (AID 2284028)
Procedure, shortened: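 Cytotoxicity in VM7Luc4E2 breast cells after 24 h exposure to medium from a 2 h metabolic pre-incubation with induced rat hepatic S9 in alginate microspheres; fluorescent live-cell protease readout, 10-point series 0.002–200 uM, n=4.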

[9] = CCTE_Deisenroth_AIME_96WELL_CTox_Inactive: Cytotoxicity Assessment (CTOX) in CCTE's 96-well Estrogen Receptor Transactivation Assay without AIME metabolic competence (metabolism negative), Deisenroth Lab (AID 2284029)
Procedure, shortened: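 Cytotoxicity in VM7Luc4E2 breast cells was scored as loss of fluorescent signal from a live-cell protease substrate 24 h after exposure, using bidirectional curve fitting. Test media came from a 2 h metabolism-negative pre-incubation (alginate-water, no hepatic S9) of compounds at 0.002-200 uM, with at least four replicates.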

[10] = CCTE_Shafer_MEA_dev_firing_rate_mean: CCTE's Neural Network Formation Assay for Mean Firing Rate, Shafer Lab (AID 2284031; active = hit-call score of the fitted dose curve at least 0.9, where 1 is the maximum; inactive = score below 0.9)
Procedure, shortened: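 Read-out: spike count/recording length, averaged over active electrodes, then AUC across days 5, 7, 9, 12. Rat cortical cultures on MEA; continuous 12-day exposure, media and treatment renewed DIV 5, 9; DMSO baseline.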

[11] = CCTE_Shafer_MEA_dev_per_burst_spike_percent: CCTE's Neural Network Formation Assay for Percent of Spikes in a Burst, Shafer Lab (AID 2284032; active = hit-call score of the fitted dose curve at least 0.9, where 1 is the maximum; inactive = score below 0.9)
Procedure, shortened: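 Value is trapezoidal AUC over recordings on days 5, 7, 9 and 12 of the well-mean fraction of spikes falling in single-electrode bursts; rat cortical cultures exposed continuously from plating, treatment renewed DIV 5 and 9, fitted downward against DMSO.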

[12] = CCTE_Shafer_MEA_dev_active_electrodes_number: CCTE's Neural Network Formation Assay for Number of Active Electrodes, Shafer Lab (AID 2284040)
Procedure, shortened: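 Developing rat cortical networks on MEAs, exposed DIV 0–12. Value is the AUC of active-electrode counts (≥5 spikes/min) from days 5, 7, 9, 12, relative to DMSO.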

[13] = CCTE_Shafer_MEA_dev_burst_rate: CCTE's Neural Network Formation Assay for Burst Rate, Shafer Lab (AID 2284042; active = hit-call score of the fitted dose curve at least 0.9, where 1 is the maximum; inactive = score below 0.9)
Procedure, shortened: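 Exposure ran continuously over 12 days of network development in rat cortical cultures, with compound refreshed during full media changes on DIV 5 and 9. Single-electrode bursts per recording time, well-mean over active electrodes, trapezoidal AUC across days 5–12, fitted downward relative to DMSO.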

[14] = CCTE_Shafer_MEA_dev_bursting_electrodes_number: CCTE's Neural Network Formation Assay for Number of Bursting Electrodes, Shafer Lab (AID 2284043)
Procedure, shortened: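 Rat cortical primary neurons, 48-well MEA, 16 electrodes/well; dosing DIV 0–12, re-dosed with full media change DIV 5, 9. Recordings DIV 5/7/9/12, AxIS adaptive spike detector; bursting electrode = ≥1 burst/2 min. AUC across days; loss of signal vs DMSO.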

[15] = CCTE_Shafer_MEA_dev_per_burst_interspike_interval: CCTE's Neural Network Formation Assay for Burst Interspike Interval, Shafer Lab (AID 2284044; active = hit-call score of the fitted dose curve at least 0.9, where 1 is the maximum; inactive = score below 0.9)
Procedure, shortened: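 Rat cortical primary cultures, 16 electrodes/well; compound from plating, renewed with full media change DIV 5 and 9. Spikes via adaptive detector; per-burst ISI well-mean over active bursting electrodes; AUC of DIV 5/7/9/12 recordings; loss-direction fit vs DMSO.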

[16] = CCTE_Shafer_MEA_dev_burst_duration_mean: CCTE's Neural Network Formation Assay for Mean Burst Duration, Shafer Lab (AID 2284045; active = hit-call score of the fitted dose curve at least 0.9, where 1 is the maximum; inactive = score below 0.9)
Procedure, shortened: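 Rat cortical cultures, 1.5 x 10^5 cells/well with laminin drop; continuous dosing days 0–12, media plus treatment refreshed DIV 5, 9. AxIS adaptive spike detection; mean single-electrode burst duration, AUC over four recordings, negative direction vs DMSO.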

[17] = CCTE_Shafer_MEA_dev_interburst_interval_mean: CCTE's Neural Network Formation Assay for Mean Interburst Interval, Shafer Lab (AID 2284046; active = hit-call score of the fitted dose curve at least 0.9, where 1 is the maximum; inactive = score below 0.9;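 note: well-mean interburst interval of bursting electrodes as AUC over four recording days; curve fitted for decrease in interburst interval relative to DMSO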)
Procedure, shortened: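 Primary rat cortical neurons on PEI-coated 48-well MEA plates (laminin added with cells at plating) (16 electrodes/well), exposed from plating day 0 with renewal at DIV 5 and 9. Mean inter-burst interval averaged over bursting electrodes, AUC across days 5, 7, 9, 12; DMSO baseline.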

[18] = CCTE_Shafer_MEA_dev_inter_network_spike_interval_mean: CCTE's Neural Network Formation Assay for Mean Inter-network Spike Interval, Shafer Lab (AID 2284047; active = hit-call score of the fitted dose curve at least 0.9, where 1 is the maximum; inactive = score below 0.9)
Procedure, shortened: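 Mean time between consecutive network-spike peaks, recorded extracellularly (adaptive spike detection) on DIV 5, 7, 9 and 12, summarized as trapezoidal AUC. Rat cortical cultures on MEAs dosed continuously days 0–12, re-dosed at feeds; loss-of-signal fit relative to DMSO.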

[19] = CCTE_Shafer_MEA_dev_network_spike_number: CCTE's Neural Network Formation Assay for Number of Network Spikes, Shafer Lab (AID 2284048; active = hit-call score of the fitted dose curve at least 0.9, where 1 is the maximum; inactive = score below 0.9;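 note: synchronized bursts across electrodes counted on days 5 7 9 12 and integrated as AUC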)
Procedure, shortened: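 Rat cortical primary cultures on 48-well MEA (16 electrodes/well); continuous exposure DIV 0–12, full medium and treatment exchange DIV 5, 9. Readout: network spike count, AxIS adaptive detection, recordings DIV 5/7/9/12 collapsed to AUC; loss-of-signal fit, DMSO baseline.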

[20] = CCTE_Shafer_MEA_dev_network_spike_peak: CCTE's Neural Network Formation Assay for Mean Number of Electrodes in Network Spike, Shafer Lab (AID 2284049; active = hit-call score of the fitted dose curve at least 0.9, where 1 is the maximum; inactive = score below 0.9)
Procedure, shortened: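 Network-spike peak electrode count from recordings on days 5, 7, 9 and 12 was combined as trapezoidal area under the curve. Rat cortical cultures were treated continuously from plating, with compound renewed at each feed (DIV 5, 9); fits versus DMSO.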

[21] = CCTE_Shafer_MEA_dev_spike_duration_mean: CCTE's Neural Network Formation Assay for Mean Spike Duration, Shafer Lab (AID 2284051; active = hit-call score of the fitted dose curve at least 0.9, where 1 is the maximum; inactive = score below 0.9;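 note: mean network spike duration pooled as area under curve over DIV 5 to 12 recordings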)
Procedure, shortened: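 Spontaneous activity was recorded on days 5, 7, 9 and 12 from rat cortical cultures grown on microelectrode arrays and dosed continuously from day 0, with media and compound renewed after the DIV 5 and 9 recordings. Network-spike duration was collapsed by area under the curve.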

[22] = CCTE_Shafer_MEA_dev_network_spike_duration_std: CCTE's Neural Network Formation Assay for Standard Deviation of Network Spike Duration, Shafer Lab (AID 2284052; active = hit-call score of the fitted dose curve at least 0.9, where 1 is the maximum; inactive = score below 0.9;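 note: hits are decreases in network spike duration SD versus DMSO vehicle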)
Procedure, shortened: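 Network spike duration variability was collapsed across recordings on days 5, 7, 9 and 12 by trapezoidal area-under-curve and fitted downward against DMSO. Cultures were rat cortical neurons on PEI-coated MEA plates, dosed continuously from plating, refed with compound DIV 5/9.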

[23] = CCTE_Shafer_MEA_dev_per_network_spike_spike_number_mean: CCTE's Neural Network Formation Assay for Mean Number of Spikes in a Network Spike, Shafer Lab (AID 2284053; active = hit-call score of the fitted dose curve at least 0.9, where 1 is the maximum; inactive = score below 0.9)
Procedure, shortened: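 Mean spike count within each network spike, taken in a 0.05 s window at its peak, was recorded on days 5, 7, 9 and 12 and integrated as trapezoidal area under the curve. Rat cortical cultures on MEA plates received continuous compound from day 0, refreshed at medium changes on DIV 5 and 9.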

[24] = CCTE_Shafer_MEA_dev_per_network_spike_spike_percent: CCTE's Neural Network Formation Assay for Percent of Spikes in a Network Spike, Shafer Lab (AID 2284054; active = hit-call score of the fitted dose curve at least 0.9, where 1 is the maximum; inactive = score below 0.9)
Procedure, shortened: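 Read-out: percent of spikes falling in a 0.05 s window at network-spike peak, from spontaneous MEA recordings on days 5, 7, 9 and 12; trapezoidal AUC; loss of signal versus DMSO. Rat cortical cultures, compound present throughout.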

[25] = CCTE_Shafer_MEA_dev_LDH: CCTE's Lactate Dehydrogenase Assay for Cytotoxicity in the Neural Network Formation Assay, Shafer Lab (AID 2284068);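 note: exposure for twelve days from plating with re-dosing on DIV 5 and 9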
Procedure, shortened: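 Primary rat cortical neurons were cultured on PEI-coated MEA plates and exposed from plating through day 12, with compound renewed at medium changes on DIV 5 and 9. LDH activity was read spectrophotometrically; loss of signal versus DMSO indicates reduced viability.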

[26] = CCTE_Shafer_MEA_dev_AB: CCTE's Alamar Blue Assay for Cytotoxicity in the Neural Network Formation Assay, Shafer Lab (AID 2284083);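 note: resazurin reduction fluorescence as viability of cultured neurons; twelve days of exposure from plating with re-dosing on DIV 5 and 9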
Procedure, shortened: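 Resazurin fluorescence, relative to DMSO, gauges viability after twelve days of exposure that began at plating of rat cortical neurons (1.5 x 10^5 cells/well, 48-well MEA); treatment renewed with full medium exchange on DIV 5 and 9.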

[27] = CCTE_Shafer_MEA_dev_correlation_coefficient_mean: CCTE's Neural Network Formation Assay for Mean Correlation Coefficient, Shafer Lab (AID 2284093; active = hit-call score of the fitted dose curve at least 0.9, where 1 is the maximum; inactive = score below 0.9)
Procedure, shortened: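 Primary rat cortical neurons on PEI-coated 48-well MEA plates (16 electrodes/well) were exposed from plating day 0 through DIV12, with compound renewed at DIV5 and 9. Pairwise spike correlations were averaged per well; trapezoidal AUC across DIV5, 7, 9, 12.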

Measured: outcome

CCCOC(C)=O
inactive: [1] | [2] | [3] | [4] | [5]

CC[C@@H](N)CO
inactive: [1] | [2] | [3] | [4]

OC[C@H]1O[C@@H](OCCc2ccc(O)cc2)[C@H](O)[C@@H](O)[C@@H]1O
inactive: [1]

CC(C)CC(=O)N[C@H](C(=O)N[C@H](C(=O)N[C@@H](CC(C)C)[C@@H](O)CC(=O)N[C@@H](C)C(=O)N[C@@H](CC(C)C)[C@@H](O)CC(=O)O)C(C)C)C(C)C (Isovaleryl-VV[Sta]A[Sta]-OH)
inactive: [6] | [7]

CCOC(=O)C(Br)c1ccccc1 (stereo not given)
inactive: [6] | [7]

COc1ccc2c(c1)C(=O)N(CCc1ccc(S(=O)(=O)NC(=O)NC3CCCCC3)cc1)C(=O)C2(C)C
inactive: [6] | [7]

CC1(c2ccccc2)OC(C(=O)O)=CC1=O (stereo not given)
inactive: [6] | [7]

c1ccc2c(c1)ccc1c3ccccc3ccc21
inactive: [1] | [2] | [4] | [7] | [8] | [9] | [10] | [11] | [12] | [13] | [14] | [15] | [16] | [17] | [18] | [19] | [20] | [21] | [22] | [23] | [24] | [25] | [26] | [27]

CC(C)(CCl)c1ccccc1
inactive: [1] | [3] | [4] | [5] | [7]

CC(=O)OCC(=O)[C@@]1(O)[C@H](C)C[C@H]2[C@@H]3C[C@H](F)C4=CC(=O)C=C[C@]4(C)[C@H]3[C@@H](O)C[C@@]21C
inactive: [1] | [3] | [7]

Oc1ccc(C(O)CNCCCCCCNCC(O)c2ccc(O)c(O)c2)cc1O (stereo not given)
inactive: [1] | [4] | [5]

Cc1cc(O)c(Cl)cc1C
inactive: [1] | [3] | [4] | [5]

COc1ccc(C)cc1[N+](=O)[O-]
inactive: [1] | [4] | [5]

CCOC(=O)Nc1ccc2c(c1)N(C(=O)CCN1CCOCC1)c1ccccc1S2
inactive: [1] | [4] | [5]

CC(C)(C)N(CCO)CCO
inactive: [1] | [2] | [7]

Oc1ccc(CCNCCCCCCNCCc2ccccc2)cc1O
inactive: [1] | [3] | [5] | [7]
